Sampled rows, rich in hits. Any-hit rate of the full collection: about 8.9%.
ALDH1A1 inh – blocks purified human ALDH1A1 activity; Purified ALDH1A1, NADH fluorescence, propionaldehyde substrate; Potency, µM (titrated, usually from 75.3 µM), for the others: top-dose activity, negative = inhibition, usual class: inhibitors; hit rate 7.3% among 220,000; AID 1030; active = well fitted inhibition curve with a large enough effect, not every such curve was filed as active; inconclusive = small, poorly fitted or top-dose-only effect, or another doubt; inactive = no such curve, though single readings can be large or run the other way;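 note: potency is the fitted concentration of half-maximal effect; plate controls were no enzyme wells and a reference inhibitor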
ALOX12 inhib – inhibitors of human 12-lipoxygenase (ALOX12); Potency, µM (highest dose often 57.1 µM), for inactives: top-dose activity change, negative = inhibition, usual class: inhibitors; P18054; hit rate 0.12% among 150,000; purified 12-hLO, xylenol orange hydroperoxide absorbance; note: potency is the fitted concentration of half-maximal effect; nearly all actives have a fitted effect of over 55% in size
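Lipoxygenase turnover measured by absorbance at 573 and 405 nm after Fe-XO development. Human 12hLO 150 nM, arachidonate 40 uM, pH 7.0 Hepes buffer with detergent; 15 min compound preincubation, 30 min reaction.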
HPGD block – inhibitors of human 15-hydroxyprostaglandin dehydrogenase (HPGD). purified HPGD, NADH fluorescence kinetic, PGE2 substrate. P15428. hit rate 4.3% among 150,000. AID 894. Potency, µM, without a hit: at the top dose activity change, negative = inhibition, most hits filed as inhibitors; active = well fitted inhibition curve with a large enough effect, not every such curve was filed as active; inconclusive = small, poorly fitted or top-dose-only effect, or another doubt; inactive = no such curve, though single readings can be large or run the other way; note: potency is the fitted concentration of half-maximal effect
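NADH formation kinetics: reaction with 30 uM PGE2 and 1 mM NAD+ (final), 20 nM enzyme, Tris-HCl pH 8 with Tween 20, after 15 min compound preincubation at room temperature. Fluorescence change, last versus first of five reads.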
IMPase inh – membrane-permeable compound that blocks inositol monophosphatase; CHO-M1 cells, IP1 accumulation, HTRF TR-FRET ratio; inhibition (IP1 accumulation), % at 46.1 µM; 120,000 tested, under 10 active; P97697; AID 901; active = well fitted curve in the direction sought with a large enough effect in the signal ratio, not every such curve was filed as active; inconclusive = small, poorly fitted or top-dose-only effect, or a change in a side signal; inactive = no such curve, though single readings can be large or run the other way; the % refers to the signal ratio;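 note: cells stimulated with carbachol in lithium chloride buffer; plate controls were DMSO basal wells for no effect and reference inhibitor wells for full effect; higher means more IMPase inhibition seen as more IP1 and lower FRET ratio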
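Cellular IMPase inhibition is scored as a rise in cytosolic IP1, detected by competitive TR-FRET between d2-labelled IP1 and a europium anti-IP1 antibody. M1-expressing CHO cells were stimulated with carbachol for 30 min at 37C, with lithium (50 mM LiCl) present in the buffer.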
IMPase Li inh – cell-permeable IMPase inhibitors with lithium potentiation; CHO-M1 cells, IP1 TR-FRET (IP-One), carbachol + lithium; Potency, µM (titrated, usually from 59.4 µM), for inactives: at the top dose activity, negative = IMPase inhibition, usual class: inhibitors; hit rate 0.35% among 210,000; AID 1457;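 note: IP1 builds up when IMPase is blocked and the TR-FRET signal falls; potency is the fitted concentration of half-maximal effect; plate controls were basal vehicle for no effect and high inhibitor control for full effect; nearly all actives have a fitted effect of over 50% in size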
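CHO-M1, 2000 cells/well, 16–30 h culture; cpd + low Li+, 30 min 37C; lysis with d2-IP1/Eu-anti-IP1 Ab, 10 min RT; TR-FRET 665/620 ratio and 620 channel; AC50 via Hill.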
NPSR antagonist – neuropeptide S receptor (human) antagonism, cAMP; Q6W5P4; CHO-NPSR cells, cAMP TR-FRET, antagonist mode; Potency, µM (series often up to 38.3 µM), without a hit: top-dose activity change, negative = inhibition, usual class: inhibitors; hit rate 1% among 220,000; AID 1461; note: potency is the fitted concentration of half-maximal effect; nearly all actives have a fitted effect of over 50% in size
Target sequence (Q6W5P4 whole entry, looked up): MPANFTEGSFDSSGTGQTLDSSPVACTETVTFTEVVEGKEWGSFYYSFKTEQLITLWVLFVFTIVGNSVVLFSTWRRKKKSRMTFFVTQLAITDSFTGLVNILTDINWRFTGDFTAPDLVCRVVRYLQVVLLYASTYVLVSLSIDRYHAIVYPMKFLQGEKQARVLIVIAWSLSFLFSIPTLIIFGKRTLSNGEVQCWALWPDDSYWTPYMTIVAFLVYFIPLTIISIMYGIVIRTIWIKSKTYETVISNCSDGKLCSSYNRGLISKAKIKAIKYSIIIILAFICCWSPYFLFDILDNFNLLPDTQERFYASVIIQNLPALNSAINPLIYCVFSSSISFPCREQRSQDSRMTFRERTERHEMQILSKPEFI
An asterisk follows results filed as active; u = inconclusive; x = not tested or not shown; [ ] = dose if it differs, or a comment. Unless noted, calls come from the whole dose curve; as a rule, active = well fitted curve in the direction sought with a large enough effect; inconclusive = small, poorly fitted or top-dose-only effect, or another doubt; inactive = no such curve, though single readings can be large; an effect the other way counts as inactive or inconclusive. Unless noted, % is set by controls: 0 for no effect and ±100 for the full control effect.

SMILES	ALDH1A1 inh	ALOX12 inhib	HPGD block	IMPase inh	IMPase Li inh	NPSR antagonist
S=C(c1ccc(-c2ccc(Cl)c(Cl)c2)o1)N1CCOCC1	8.9µM*	-17%	25µM*	-15	-2%[38.3 µM]	0%[46.1 µM]
CCOC(=O)/C=C1\CC(=O)Nc2nonc2N1	2%	3%	32µM*	-3	21%[38.3 µM]	-15%[46.1 µM]
Cc1cccn2c(=O)c3cc(C(=O)NC4CCS(=O)(=O)C4)sc3nc12 (configuration not stated)	u	-3%	u	5	-16%[38.3 µM]	1%[46.1 µM]
CCOc1ccc2nc(SCC(=O)NC3CCCc4ccccc43)sc2c1 (configuration not stated)	4%	3%	-18%	x	4%	-19%
Nc1nnc(N2CCCCC2)s1	25µM*	-2%	-1%	5	1%[38.3 µM]	-5%[46.1 µM]
CC(CC1C(C#N)=C(N)SC(N)=C1C#N)c1ccccc1 (configuration not stated)	10µM*	-7%	14µM*	3	-25%[38.3 µM]	-5%[46.1 µM]
O=C(CO/N=C/c1ccccc1OC(F)F)NCc1cccs1	8%	-3%	16µM*	x	0%	2%
O=C(CCc1ccccc1)NNC(=O)c1cccc(F)c1	6%	x	x	x	21%	13%
CCN1C(=O)c2ccc(C(=O)Nc3ncc(C)s3)cc2C1=O	2.2µM*	x	x	x	-5%	-4%
COc1ccccc1NC(=O)CN(Cc1ccco1)C(=O)c1cc2ccccc2o1	22µM*	x	x	x	13%	-23%
O=C(O)CC(=O)Nc1ccccc1	-3%	2%	-2%	-7	5%[38.3 µM]	-3%[46.1 µM]
CC(NS(=O)(=O)c1ccc(F)cc1)C(=O)NCc1ccncc1 (configuration not stated)	1%	-5%	-12%	13	23%[38.3 µM]	-5%[46.1 µM]
CN=c1nc(-c2ccccc2)n(-c2ccccc2)s1	1.4µM*	u	-26%	14	25%	u
COc1ccc(Nc2nc(C)c(-c3ccccc3)s2)cc1	25µM*	-4%	20µM*	4	17%	u
Cc1nn(Cc2ccccc2)c(C)c1NC(=O)CCCn1nc([N+](=O)[O-])c(Cl)c1C	u	-4%	-16%	0	8%	3%
C=CCc1cc(C=O)cc(OC)c1OCc1ccc(C(=O)O)cc1	10µM*	x	x	x	-2%	-13%
CC(C)C(NS(=O)(=O)c1cccs1)C(=O)N1CCc2ccccc2C1 (configuration not stated)	5%	7%	-1%	5	1%[38.3 µM]	-17%[46.1 µM]
N#Cc1ccc(/C=C/C(=O)c2ccccc2)cc1	8.9µM*	x	x	x	x	-18%
COCCNC(=O)c1cn(C)c2ccccc2c1=O	3.5µM*	x	x	x	-7%	9%
Fc1ccc(OCc2nnc(SCCN3CCOCC3)o2)cc1	-9%	6%	22µM*	2	10%	25%[46.1 µM]
CCN(CC)S(=O)(=O)c1ccc2c(c1)nc(SCn1nnc3ccccc3c1=O)n2CC	10µM*	-1%	-16%	-8	7%[38.3 µM]	-8%[46.1 µM]
CCOC(=O)c1oc2cc(O)c(CC)cc2c(=O)c1-c1cscn1	-13%	x	x	x	8%	-16%
Cc1cc(-c2nn3c(-c4ccccc4)nnc3s2)c2ccccc2n1	8.9µM*	0%	14µM*	1	7%	-23%[46.1 µM]
S=c1[nH]nc(-c2ccccc2)n1/N=C/C=C/c1ccco1	u	-7%	11µM*	16	8%	-42%
CCOC(=O)c1sc(-c2ccccc2)cc1NC(=O)c1ccc(S(=O)(=O)N(CCOC)CCOC)cc1	u	-1%	u	x	u	u
Cc1ccccc1-c1ccc(=O)n(CC(=O)Nc2ccc(C(=O)N3CCCC3)cc2)n1	u	-5%	14µM*	-1	-1%[38.3 µM]	-3%[46.1 µM]
O=C(Nc1scc(-c2ccccc2)c1C(=O)O)c1ccco1	-12%	5%	-25%	-4	6%	-13%[46.1 µM]

High-throughput results: PubChem BioAssay, National Center for Advancing Translational Sciences (NCATS)
